Rows were chosen to be rich in hits. Some 2.2% of all compounds tested hit in one or more screens of this group.
IEC-6 tox-1 = cytotoxicity in IEC-6 intestinal epithelial cells, primary screen, cytotoxicity control for KLF5 inhibitor project, cell-based, luminescence | inhibition, % at 5 µM | 290,000 tested, 0.78% active | IEC-6 cytotoxicity, luminescence viability; in the data active = inhibition above about 22%;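 note: 0% = plate median of test compound wells and 100% = cytotoxic reference compound wells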
BaF3 parental = parental Ba/F3 cell viability inhibition, counter-screen for JAK2V617F inhibitor project, murine pro-B, CellTiter-Glo luminescence | 220,000 tested, 1.1% active | inhibition, % at 5.6 µM | CellTiter-Glo ATP luminescence | AID 1486, 2009;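 active = inhibition above a per-campaign cutoff, the mean inhibition of all tested compounds plus 3 SD, cut at about 27% in these data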;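 note: 0% = DMSO wells and 100% = JAK Inhibitor I control wells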
Ba/F3 V617F tox = reduced viability of JAK2V617F-dependent Ba/F3 cells, primary screen, JAK2V617F inhibitor project, cell-based, Ba/F3 EpoR-JAK2V617F, luminescence. ATP luminescence. inhibition, % at 5.6 µM. 220,000 tested, 1.1% active;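 active = inhibition above the campaign mean plus 3 SD over all tested compounds, cut at about 24% in these data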;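 note: cytokine-independent growth of Ba/F3 cells driven by EpoR plus mutant JAK2; 0% = DMSO-treated cells and 100% = JAK inhibitor I control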
APP 5UTR inh = inhibitors of APP translation via 5'UTR reporter, primary screen, APP 5'UTR luciferase, SH-SY5Y cells; SH-SY5Y APP 5'UTR-luciferase reporter, luminescence; inhibition, % at 2 µM; 190,000 tested, 0.82% active; AID 1285, 2008;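 active = inhibition above a set limit, derived from the sample mean plus 3 SD, cut at about 45% in these data; inconclusive = one replicate passes the limit while the other fails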
aSyn UTR inh = MLPCN primary screen, SNCA 5' untranslated region; alpha-synuclein 5'UTR reporter, inhibitor activity; inhibition, % (tested at 7.5 µM); 300,000 tested, 0.82% active; AID 1813, 2009; in the data active = inhibition above about 60%; inconclusive = no clear call, values can overlap the other calls;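 note: H4 neuroglioblastoma cells stably carrying SNCA 5'UTR luciferase fusion; 0% = DMSO wells and 100% = positive control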
KLF5 inh = KLF5 expression inhibitors, primary screen, DLD-1 cells, luminescence | AID 1700, 2009 | 290,000 tested, 0.23% active | DLD-1 KLF5 promoter-luciferase reporter | inhibition, % at 5 µM;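 active = inhibition above a per-plate limit of that plate's mean compound inhibition plus 3 SD, cut at about 60% in these data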;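 note: 0% = DMSO wells and 100% = LY294002 at 200 µM; higher means less KLF5 promoter-driven luciferase light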
KLF5 confirm = KLF5 expression inhibitors, confirmation, DLD-1 cells, luminescence. inhibition, % at 4 µM. 610 tested, 79% active. DLD-1 KLF5 promoter firefly luciferase reporter. shares compounds with KLF5 inh;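 active = inhibition above a set limit taken from the earlier primary screen, cut at about 63% in these data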;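 note: 0% = DMSO wells and 100% = LY294002 at 200 µM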
IEC-6 tox-2 = cytotoxicity in rat IEC-6 cells, cytotoxicity control for KLF5 inhibitor project, cell-based, luminescence, triplicate. shares compounds with KLF5 inh. inhibition, % at 4 µM. AID 1905, 2009. 610 tested, 56% active. IEC-6 rat intestinal cells, viability luminescence; in the data active = inhibition above about 23%;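 note: cells exposed to compounds for 48 hours before viability read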
* marks the source's active call; other numbers are inactive results; ? = inconclusive; . = no result given.

SMILES | IEC-6 tox-1 | BaF3 parental | Ba/F3 V617F tox | APP 5UTR inh | aSyn UTR inh | KLF5 inh | KLF5 confirm | IEC-6 tox-2
COC(=O)Cc1c(C)c2ccc(OCc3nn[nH]n3)c(C)c2oc1=O | -4.3 | 1.3 | -3.4 | -8.9 | 0.9 | -49.0 | . | .
Cc1ccc(-n2c(-c3ccc(Br)cc3)c[n+]3c2CCc2ccc4cccnc4c2-3)cc1 | 56.5* | 91.3* | 97.0* | 2.6 | 85.9* | 68.6* | 111.5* | 50.4*
Cc1ccc2c(c1)N(CC(=O)c1cccc(Cl)c1)C(=O)C(C)O2 (configuration not stated) | -3.4 | -0.5 | -4.3 | 2.7 | . | -25.3 | . | .
O=C(C1CCCCC1)N1CCN(S(=O)(=O)c2ccc(Cl)cc2)CC1 | -2.0 | 1.3 | 1.5 | 7.8 | -30.2 | -2.5 | . | .
Cc1ccc2c(c1)COc1c3ccc(C(=O)O)cc3nn1-2 | -3.8 | . | . | . | 50.7 | 92.1* | 9.1 | -6.5
CC1=NN(c2nc3ccccc3[nH]2)C(=O)C1Cc1ccccc1 (configuration not stated) | -15.8 | 80.6* | 97.1* | . | 25.8 | 62.7* | 80.8* | 12.4
Oc1[nH]c2ccc(Br)cc2c1N=NC(=S)N1CCOCC1 | 88.4* | 94.0* | 95.0* | . | 38.8 | 75.4* | 85.2* | 56.3*
Cc1ccc2nc(NC(=O)CCCc3nc4ccccc4s3)sc2c1 | -0.7 | 21.2 | 2.1 | -62.0 | 44.5 | 88.5* | 97.6* | 5.8
CCOC(=O)C1CCCN(Cc2cc(=O)oc3cc(C)ccc23)C1 (configuration not stated) | -10.4 | 3.8 | -0.4 | -25.3 | -75.5 | -13.2 | . | .
COc1cccc(/C=N/Nc2ccc([N+](=O)[O-])cn2)c1O | 10.1 | . | . | . | 102.1* | 85.1* | 71.7* | 7.5
COc1ccccc1OCC(=O)N/N=C/c1c(O)ccc2ccccc12 | 3.9 | . | . | . | ? | 67.4* | 58.2 | -5.5
COCCCNC(=O)c1c(N)n(-c2ccc3c(c2)OCO3)c2nc3ccccc3nc12 | 10.3 | 6.9 | 1.2 | 10.2 | 10.3 | -4.2 | . | .
C/C(C/C(C)=C1/SC(=S)NC1=O)=C1\SC(=S)NC1=O | -5.1 | 0.0 | -4.0 | 12.3 | . | -14.8 | . | .
O=C(Nc1cccc(C(=O)O)c1)Nc1ccc2c(c1)OCO2 | 1.9 | . | . | . | 99.4* | 95.5* | 89.0* | 5.1
COc1cc(OC)c2cc(C(=O)N/N=C/c3cccc(OC)c3O)[nH]c2c1 | 3.1 | -2.8 | -0.5 | . | 47.0 | 38.7 | . | .
Oc1[nH]c2ccccc2c1N=NC(=S)N1CCOCC1 | 48.4* | 58.8* | 54.5* | . | 53.4 | 67.6* | 88.8* | 48.3*
CCN(CC(=O)N1CCC(C)CC1)S(=O)(=O)c1ccc(C)cc1 | -2.8 | . | . | . | -0.4 | 1.0 | . | .
O=C(OCc1cccc(Cl)c1)c1cc([N+](=O)[O-])ccc1N1CCOCC1 | . | . | . | . | 6.2 | . | . | .
Cc1cc(Br)cc(/C=N/NC(=O)c2ccc3c(c2)OCO3)c1O | 16.3 | . | . | . | 7.8 | 70.5* | 60.6 | 15.0
COc1ccccc1NC(=O)c1cnc(Nc2ccccc2OC)c2ccccc12 | 68.9* | 82.7* | 85.4* | 93.8* | 100.7* | 71.9* | 71.3* | 47.3*
CCOC(=O)CN1C2=NCCN2c2ccccc21 | -2.4 | 0.2 | -0.7 | -1.4 | 12.6 | 79.0* | 3.1 | 7.5
Cc1cc(F)c(F)c(C(=O)N2CCOCC2)c1Cl | 2.1 | 5.1 | 2.8 | -1.7 | 20.4 | -3.7 | . | .
COC(=O)C(C)n1cnc2c(nnn2-c2ccccc2)c1=O (configuration not stated) | -1.5 | . | . | . | -14.3 | -18.0 | . | .
COc1cc(C(=O)N/N=C(\C)Cc2ccccc2)cc(OC)c1OC | 83.6* | 80.4* | 86.2* | 94.3* | 34.1 | 75.9* | -13.2 | 0.2
CCCc1ccc(C(=O)O/N=C(\N)c2ccccn2)cc1 | 7.7 | . | . | . | 71.7* | 101.5* | 97.3* | 4.1
COc1ccc(S(=O)(=O)N2CCCC(C(=O)NCc3ccncc3)C2)cc1Cl (configuration not stated) | -4.2 | -1.3 | -3.5 | 0.3 | 29.1 | -7.4 | . | .
COCCn1c(C)cc(C2=NNC(=Nc3ccccc3F)SC2)c1C | 9.3 | 3.6 | -3.4 | 52.4* | 91.4* | 88.6* | -4.5 | -6.6
